Laboratory results published in PubChem BioAssay AID1159580 (chemical genetic matrix, 2015).
Several values for one entry are separate records, joined by “and”; a condition that tells them apart may be missing. Equal entries are not always repeated. In all, about 5,500 compounds went through this assay and about 2,000 (36%) were called active. Another 18% or so got no clear call; they are omitted. Rule as the data show it: active = normalized growth mostly below about 0.91 (no sharp cut-off); inconclusive = no clear call, values can overlap the other calls; inactive = mostly above about 0.92. Some of the results follow.

Test: chemical genetic growth profiling, strain panel (AID 1159580);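 also: tested at 20 µM; growth read once vehicle control cultures reached saturation at 30 °C; 1 = growth at the plate median or of vehicle wells; lower values mean less growth of the strain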
Conditions: growth OD

Measured: normalized growth

NCCc1ccc(O)c(O)c1
inactive: S. cerevisiae deletion strains, locus YJL187C, strain SWE1 (second series), hits give low values 0.965 | S. cerevisiae deletion strains, locus YJR043C, strain POL32, hits give low values 1.03 | S. cerevisiae deletion strains, locus YJR066W, strain TOR1, hits give low values 0.958 and 0.96 | S. cerevisiae deletion strains, locus YJR075W, strain HOC1, hits give low values 0.98 and 0.981 | S. cerevisiae deletion strains, locus YKL009W, strain mrt4, hits give low values 0.964 | S. cerevisiae deletion strains, locus YKL068W, hits give low values 0.981 | S. cerevisiae deletion strains, locus YKL085W, strain MDH1 (second series), hits give low values 0.994 | S. cerevisiae deletion strains, locus YKL085W, strain MDH1, hits give low values 0.994 | S. cerevisiae deletion strains, locus YKL160W, strain elf1, hits give low values 1 | S. cerevisiae deletion strains, locus YKR001C, strain vps1, hits give low values 0.995 | S. cerevisiae deletion strains, locus YKR026C, strain gcn3, hits give low values 1 | S. cerevisiae deletion strains, locus YKR091W, strain srl3, hits give low values 1.01 | S. cerevisiae deletion strains, locus YLL001W, strain dnm1, hits give low values 0.983 | S. cerevisiae deletion strains, locus YLL026W, hits give low values 1 | S. cerevisiae deletion strains, locus YLL041C, strain sdh2, hits give low values 0.991 | S. cerevisiae deletion strains, locus YLR027C, strain aat2, hits give low values 1.01 | S. cerevisiae deletion strains, locus YLR039C, strain RIC1, hits give low values 0.99 | S. cerevisiae deletion strains, locus YLR058C, strain SHM2, hits give low values 0.985 | S. cerevisiae deletion strains, locus YLR102C, strain apc9, hits give low values 0.992 | S. cerevisiae deletion strains, locus YLR113W, strain HOG1, hits give low values 1.07 and 1.04 | S. cerevisiae deletion strains, locus YLR221C, strain rsa3, hits give low values 0.982 | S. cerevisiae deletion strains, locus YLR258W, strain gsy2, hits give low values 1 | S. cerevisiae deletion strains, locus YLR262C, strain YPT6 (second series), hits give low values 0.998 | S. cerevisiae deletion strains, locus YLR262C, strain YPT6, hits give low values 0.969 | S. cerevisiae deletion strains, locus YLR268W, strain sec22, hits give low values 1.01 | S. cerevisiae deletion strains, locus YLR320W, strain mms22, hits give low values 1 | S. cerevisiae deletion strains, locus YLR330W, strain CHS5, hits give low values 0.998 | S. cerevisiae deletion strains, locus YLR342W, strain FKS1 (second series), hits give low values 0.981 | S. cerevisiae deletion strains, locus YLR342W, strain FKS1, hits give low values 0.999 | S. cerevisiae deletion strains, locus YLR357W, strain rsc2, hits give low values 0.985 | S. cerevisiae deletion strains, locus YLR370C, strain arc18, hits give low values 1.01 | S. cerevisiae deletion strains, locus YLR371W, strain rom2, hits give low values 0.992 | S. cerevisiae deletion strains, locus YLR384C, strain iki3, hits give low values 0.99 | S. cerevisiae deletion strains, locus YLR418C, strain cdc73, hits give low values 0.999 | S. cerevisiae deletion strains, locus YML016C, strain PPZ1, hits give low values 0.991 | S. cerevisiae deletion strains, locus YML032C, strain rad52, hits give low values 1.01 | S. cerevisiae deletion strains, locus YML120C, strain ndi1, hits give low values 1.01 | S. cerevisiae deletion strains, locus YML124C, strain tub3, hits give low values 1 | S. cerevisiae deletion strains, locus YMR058W, strain fet3, hits give low values 1.02 | S. cerevisiae deletion strains, locus YMR078C, strain ctf18, hits give low values 0.991 | S. cerevisiae deletion strains, locus YMR125W, strain sto1, hits give low values 1.01 | S. cerevisiae deletion strains, locus YMR129W, hits give low values 1.01 | S. cerevisiae deletion strains, locus YMR205C, strain PFK2, hits give low values 1.03 | S. cerevisiae deletion strains, locus YMR223W, strain ubp8, hits give low values 0.972 | S. cerevisiae deletion strains, locus YMR231W, strain pep5, hits give low values 1.01 | S. cerevisiae deletion strains, locus YMR307W, strain GAS1, hits give low values 1.03 | S. cerevisiae deletion strains, locus YNL067W, strain RPL9B, hits give low values 0.968 | S. cerevisiae deletion strains, locus YNL071W, strain lat1, hits give low values 1 | S. cerevisiae deletion strains, locus YNL153C, strain GIM3, hits give low values 0.973 and 0.99 | S. cerevisiae deletion strains, locus YNL175C, strain NOP13, hits give low values 1 | S. cerevisiae deletion strains, locus YNL183C, strain NPR1, hits give low values 1 and 0.946 | S. cerevisiae deletion strains, locus YNL197C, strain WHI3, hits give low values 0.993 | S. cerevisiae deletion strains, locus YNL209W, strain ssb2, hits give low values 1 | S. cerevisiae deletion strains, locus YNL224C, strain SQS1, hits give low values 1 | S. cerevisiae deletion strains, locus YNL233W, strain BNI4, hits give low values 0.984 | S. cerevisiae deletion strains, locus YNL248C, strain rpa49, hits give low values 0.985 | S. cerevisiae deletion strains, locus YNL250W, strain rad50, hits give low values 1 | S. cerevisiae deletion strains, locus YNL271C, strain bni1, hits give low values 0.991 | S. cerevisiae deletion strains, locus YNL298W, strain CLA4, hits give low values 1 | S. cerevisiae deletion strains, locus YNL307C, strain MCK1, hits give low values 1 | S. cerevisiae deletion strains, locus YNL322C, strain KRE1 (second series), hits give low values 0.99 | S. cerevisiae deletion strains, locus YNR049C, strain mso1, hits give low values 1.01 | S. cerevisiae deletion strains, locus YNR052C, strain pop2, hits give low values 1.01 | S. cerevisiae deletion strains, locus YOL012C, strain htz1 0.769 | S. cerevisiae deletion strains, locus YOL147C, strain pex11, hits give low values 0.998 | S. cerevisiae deletion strains, locus YOR001W, strain rrp6, hits give low values 0.997 | S. cerevisiae deletion strains, locus YOR061W, strain CKA2, hits give low values 0.993 | S. cerevisiae deletion strains, locus YOR069W, strain VPS5, hits give low values 0.998 | S. cerevisiae deletion strains, locus YOR080W, strain dia2, hits give low values 1.01 | S. cerevisiae deletion strains, locus YOR083W, strain WHI5 (second series), hits give low values 0.984 | S. cerevisiae deletion strains, locus YOR083W, strain WHI5, hits give low values 1.01 | S. cerevisiae deletion strains, locus YOR106W, strain vam3, hits give low values 0.981 | S. cerevisiae deletion strains, locus YOR136W, strain idh2, hits give low values 0.999 | S. cerevisiae deletion strains, locus YOR144C, strain elg1, hits give low values 0.997 | S. cerevisiae deletion strains, locus YOR184W, strain ser1, hits give low values 0.995 | S. cerevisiae deletion strains, locus YOR231W, strain MKK1, hits give low values 1.07 and 1.04 | S. cerevisiae deletion strains, locus YOR265W, strain rbl2, hits give low values 1.01 | S. cerevisiae deletion strains, locus YOR270C, strain vph1, hits give low values 1.06 | S. cerevisiae deletion strains, locus YOR290C, strain snf2, hits give low values 1.01 | S. cerevisiae deletion strains, locus YOR316C, strain cot1, hits give low values 0.993 | S. cerevisiae deletion strains, locus YPL051W, strain arl3, hits give low values 0.974 | S. cerevisiae deletion strains, locus YPL055C, strain LGE1, hits give low values 0.974 | S. cerevisiae deletion strains, locus YPL078C, strain atp4, hits give low values 1.02 | S. cerevisiae deletion strains, locus YPL106C, strain sse1, hits give low values 0.968 | S. cerevisiae deletion strains, locus YPL240C, strain hsp82, hits give low values 1.01 | S. cerevisiae deletion strains, locus YPL256C, strain CLN2, hits give low values 1.03 and 1.04 | S. cerevisiae deletion strains, locus YPR119W, strain clb2, hits give low values 0.995 | S. cerevisiae deletion strains, locus YPR141C, strain kar3, hits give low values 0.969 | S. cerevisiae deletion strains, locus YPR163C, strain tif3, hits give low values 0.997 | S. cerevisiae deletion strains, locus YPR167C, strain met16, hits give low values 0.999 | S. cerevisiae deletion strains, strain wtn01, hits give low values 0.994 | S. cerevisiae strains, strain wild type, hits give low values 0.993
